Measured values as given in PubChem BioAssay (NCI).
About 79,000 compounds went through this panel and 15% of them were active in at least one assay; those are over-represented in the sample as a whole. The source made the active and inactive calls. No stated cut-off is given here; in the data, active means growth inhibition above about 70%; inactive means the rest.

Key:
[1] = NCI Yeast Anticancer Drug Screen. Data for the rad50 strain (AID 155);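 further: 0% = growth of vehicle-only cultures of the same strain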; conditions: S. cerevisiae rad50 strain growth inhibition, stronger effect = higher value
How it was run: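 Compounds were tested on a yeast strain with an engineered DNA damage repair alteration; the reported value is growth inhibition normalised to vehicle treatment.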

[2] = NCI Yeast Anticancer Drug Screen. Data for the mec2-1 strain (AID 157); conditions: S. cerevisiae mec2-1 strain, stronger effect = higher value
How it was run: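 Vehicle-treated cultures served as reference for growth inhibition of compound-exposed mec2-1 yeast.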

[3] = NCI Yeast Anticancer Drug Screen. Data for the sgs1 mgt1 strain (AID 161);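 further: 0% = growth of cultures given vehicle only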; conditions: S. cerevisiae sgs1 mgt1 strain, stronger effect = higher value
How it was run: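 Genetically altered yeast, compound exposure, growth inhibition relative to vehicle.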

[4] = NCI Yeast Anticancer Drug Screen. Data for the cln2 rad14 strain (AID 165);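 further: 0% = growth equal to vehicle treated cultures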; conditions: S. cerevisiae cln2 rad14 strain, stronger effect = higher value
How it was run: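 Each compound was tested on cln2 rad14 yeast. Inhibition of growth was calculated against vehicle-exposed controls.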

[5] = NCI Yeast Anticancer Drug Screen. Data for the bub3 strain (AID 167); conditions: S. cerevisiae bub3 mutant strain, stronger effect = higher value
How it was run: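 Growth of a checkpoint-deficient yeast mutant is measured after compound exposure. Values represent inhibition relative to vehicle.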

[6] = NCI Yeast Anticancer Drug Screen. Data for the mlh1 rad18 strain (AID 175); conditions: S. cerevisiae mlh1 rad18 strain growth inhibition, stronger effect = higher value
How it was run: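 Vehicle-treated cultures served as the reference for growth inhibition in a yeast strain carrying DNA damage repair alterations exposed to each compound.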

[7] = at 5.0 µM (retest, dose inferred, filed as 0.5)
[8] = at 50.0 µM (retest, dose inferred, filed as 5.0)

Measured: growth inhibition

O=C(Nc1ccc(F)cc1)N1CCCCC1
active: [5]; [8] 70%
inactive: [1]; [7] 41% | [1]; [8] 43% | [1]; at 50.0 µM 8.15% | [2]; [7] 36% | [2]; [8] 29% | [2]; at 50.0 µM 47% | [3]; [7] 40% | [3]; [8] 42% | [3]; at 50.0 µM 36.9% | [4]; [7] 29% | [4]; [8] 31% | [4]; at 50.0 µM 9.25% | [5]; [7] 41% | [5]; at 50.0 µM 17.3% | [6]; [7] 43% | [6]; [8] 39% | [6]; at 50.0 µM 33.1%

O=C(Nc1nc2c(ncn2C2CC(OC(=O)c3ccccc3)C(COC(=O)c3ccccc3)O2)c(=O)[nH]1)c1ccccc1 (stereo not given)
inactive: [1]; [7] 3% | [1]; [8] 5% | [1]; at 50.0 µM 55.5% | [2]; [7] 8% | [2]; [8] 12% | [2]; at 50.0 µM 38.5% | [3]; [7] -16% | [3]; [8] 33% | [3]; at 50.0 µM 69.6% | [4]; [7] 6% | [4]; [8] 18% | [4]; at 50.0 µM 66.4% | [5]; [7] 7% | [5]; [8] 10% | [5]; at 50.0 µM 57.6% | [6]; [7] 9% | [6]; [8] 12% | [6]; at 50.0 µM 60%

C[C@]12CC[C@H]3[C@@H](CCC4=CC(=O)CC[C@@]43C)[C@@H]1CC[C@@H]2O[Si](O[C@H]1CC[C@H]2[C@@H]3CCC4=CC(=O)CC[C@]4(C)[C@H]3CC[C@]12C)(O[C@H]1CC[C@H]2[C@@H]3CCC4=CC(=O)CC[C@]4(C)[C@H]3CC[C@]12C)c1ccccc1
active: [1]; at 50.0 µM 75.9% | [2]; at 50.0 µM 89.9% | [3]; [8] 93% | [3]; at 50.0 µM 97.5% | [5]; [8] 77% | [5]; at 50.0 µM 81.5% | [6]; [8] 84% | [6]; at 50.0 µM 94.8%
inactive: [1]; [7] 5% | [1]; [8] 59% | [2]; [7] 1% | [2]; [8] 62% | [3]; [7] -1% | [4]; [7] -6% | [4]; [8] 33% | [4]; at 50.0 µM 58.6% | [5]; [7] 4% | [6]; [7] 1%

CC(NNC(=S)N1CC2CCC(CC2)C1)c1nccc2ccccc12 (stereo not given)
active: [1]; [7] 98% | [1]; [8] 96% | [1]; at 50.0 µM 98.7% | [2]; [7] 98% | [2]; [8] 96% | [2]; at 50.0 µM 99% | [3]; [7] 98% | [3]; [8] 96% | [3]; at 50.0 µM 99% | [4]; [7] 97% | [4]; [8] 95% | [4]; at 50.0 µM 98.3% | [5]; [7] 97% | [5]; [8] 94% | [5]; at 50.0 µM 99% | [6]; [7] 98% | [6]; [8] 96% | [6]; at 50.0 µM 99.1%

O=C1/C(=C\c2ccc([N+](=O)[O-])o2)Oc2cc(O)ccc21
active: [1]; [7] 97% | [1]; [8] 96% | [1]; at 50.0 µM 95.2% | [2]; [7] 97% | [2]; [8] 97% | [2]; at 50.0 µM 91.8% | [3]; [7] 96% | [3]; [8] 96% | [3]; at 50.0 µM 95.7% | [4]; [7] 98% | [4]; [8] 98% | [4]; at 50.0 µM 93.6% | [5]; [7] 75% | [5]; [8] 90% | [6]; [7] 97% | [6]; [8] 98% | [6]; at 50.0 µM 95.7%
inactive: [5]; at 50.0 µM 41.5%

O=[N+]([O-])/C(Br)=C\c1ccc([N+](=O)[O-])cc1
active: [1]; [8] 99% | [1]; at 50.0 µM 99.4% | [2]; [8] 100% | [2]; at 50.0 µM 96.8% | [3]; [8] 100% | [3]; at 50.0 µM 99.6% | [4]; [8] 99% | [4]; at 50.0 µM 92% | [5]; [8] 99% | [5]; at 50.0 µM 94.9% | [6]; [8] 99% | [6]; at 50.0 µM 99.5%
inactive: [1]; [7] 19% | [2]; [7] 4% | [3]; [7] 9% | [4]; [7] 17% | [5]; [7] 40% | [6]; [7] 54%

[Cl][Sn]([O][Sn]([Cl])([c]1ccccc1)[CH]1CCCCC1)([c]1ccccc1)[CH]1CCCCC1 (stereo not given)
inactive: [1]; [7] 6% | [2]; [7] 7% | [3]; [7] 12% | [4]; [7] -11% | [5]; [7] 2% | [6]; [7] 5%
active: [1]; [8] 97% | [1]; at 50.0 µM 88% | [2]; [8] 99% | [2]; at 50.0 µM 90.3% | [3]; [8] 99% | [3]; at 50.0 µM 90.8% | [4]; [8] 98% | [4]; at 50.0 µM 90.1% | [5]; [8] 99% | [5]; at 50.0 µM 89.6% | [6]; [8] 97% | [6]; at 50.0 µM 92%

CCOC(=O)/C(C#N)=C\c1ccc(N(CCC(=O)O)CCC(=O)O)c(I)c1
inactive: [1]; [7] 1% | [1]; at 50.0 µM -6.7% | [2]; [7] -4% | [2]; at 50.0 µM 33.5% | [3]; [7] 3% | [3]; [8] 37% | [3]; at 50.0 µM -5.3% | [4]; [7] -7% | [4]; at 50.0 µM 53.8% | [5]; [7] 35% | [5]; at 50.0 µM -13.1% | [6]; [7] 10% | [6]; at 50.0 µM -6.35%
active: [1]; [8] 77% | [2]; [8] 77% | [4]; [8] 77% | [5]; [8] 93% | [6]; [8] 77%

O=C(C#CC(=O)[O][Sn]([c]1ccccc1)([c]1ccccc1)[c]1ccccc1)[O][Sn]([c]1ccccc1)([c]1ccccc1)[c]1ccccc1
active: [1]; [7] 99% | [1]; [8] 99% | [1]; at 50.0 µM 99.1% | [2]; [7] 100% | [2]; [8] 99% | [2]; at 50.0 µM 99.5% | [3]; [7] 100% | [3]; [8] 99% | [3]; at 50.0 µM 99.5% | [4]; [7] 99% | [4]; [8] 99% | [4]; at 50.0 µM 98.4% | [5]; [7] 99% | [5]; [8] 99% | [5]; at 50.0 µM 99% | [6]; [7] 99% | [6]; [8] 99% | [6]; at 50.0 µM 99.2%

COC(=O)C(Sc1ccc(Cl)cc1)C1SC(=S)N(C)C1=O (stereo not given)
active: [1]; [8] 99% | [2]; [8] 99% | [3]; [8] 99% | [4]; [8] 99% | [5]; [8] 99% | [5]; at 50.0 µM 84.8% | [6]; [8] 98%
inactive: [1]; [7] 34% | [1]; at 50.0 µM 62% | [2]; [7] 19% | [2]; at 50.0 µM 41.5% | [3]; [7] 21% | [3]; at 50.0 µM 65.9% | [4]; [7] 27% | [4]; at 50.0 µM 37.2% | [5]; [7] 15% | [6]; [7] 38% | [6]; at 50.0 µM 58%
